# Measured values taken from ChEMBL document CHEMBL4513216, “Probing the Open Global Health Chemical Diversity Library for Multistage-Active Starting Points for Next-Generation Antimalarials” (ACS Infect Dis, 2020).
# Among all 69,000 compounds or so, about 8,600 (12%) showed an effect of 50% or more. This is one part of a sample in which strong results are shown more often than they occur.
# Test system: Plasmodium berghei
# Experiment: Screen against P. berghei liver stage (PbLuc), transformed with Luciferase, at 10uM
# Assay type: functional, HepG2
# Settings: tested at 10 uM
row,Structure (SMILES),INHIBITION [%]
1,CCS(=O)(=O)N1CCc2c(cccc2NCc2ncc[nH]2)C1,27.6
2,CN(Cc1ccco1)C[C@@H]1OC[C@H]2CN(Cc3nccs3)CC[C@H]21,-46.8
3,Cn1[nH]c(C2CCC2)c(-c2ccc3c(c2)OCO3)c1=N,64.7
4,CCOC[C@]12COC[C@H]1CN(Cc1ccc3c(c1)OCO3)C2,38.5
5,CNC(=O)c1ccc(C2CCCN(C(=O)c3c(C)noc3C)C2)nc1 (stereo not given),17.1
6,CN(C)CC(=O)N1CCC2(CC1)CN(c1ncccn1)CCO2,83.5
7,CCn1ccnc1CN1CCCC1C(=O)Nc1nccs1 (stereo not given),72.2
8,O=C([C@H]1C[C@H]2[C@H](CCN2Cc2cccs2)O1)N1CCOCC1,24.8
9,COCCN1CCC(CNC(=O)C2(c3ccc(F)cc3)CCC2)CC1,8.64
10,O=C1OCC(CO)N1Cc1cccc(Cl)c1F (stereo not given),28.7
11,CNC(=O)[C@@]12CCC3(CCN(C(=O)C(C)C)CC3)[C@@H]1CN(S(C)(=O)=O)C2,26.3
12,CC(C)c1cc(=O)[nH]c(-c2ccccc2CN2CCC(C)(C)C2)n1,29.4
13,CN1CC[C@]2(CN(Cc3nccs3)C[C@H]2c2ccccc2)C1=O,-2.41
14,Cc1nc(CN2CCOCC2c2[nH]ncc2C)cs1 (stereo not given),8.335
15,Cc1cc(=O)n2ncnc2n1CC(O)c1ccccc1Cl (stereo not given),2.37
16,CCCc1cc(C(=O)N[C@@H]2CCC[C@@H](N3CCCC3)[C@@H]2O)no1,13.7
17,O=C(CN1CCN(C(=O)c2ccccc2)CC1)Nc1ccc(Br)cn1,47.3
18,O=C(NCc1cccs1)C1CCCN(c2cc(-n3cncn3)ncn2)C1 (stereo not given),13.9
19,CCCc1nnc(N2C[C@@H](C)[C@@](C)(O)C2)s1,9.96
20,Nc1cc(-c2cccc3c2CCNC3)ncn1,28.7
21,CCC(C(=O)NC1(C(N)=O)CCCC1)n1cccn1 (stereo not given),55.9
22,CCc1noc(C(C)N2CCN(c3ncnc4sccc34)CC2)n1 (stereo not given),61.7
23,CC(=O)c1c(C)nn(CC(=O)N2Cc3cnc(C(C)(C)C)nc3C2)c1C,-10.4
24,COCc1nc(C(=O)N2CCCC2c2cccs2)cs1 (stereo not given),42
25,COC(=O)c1ccc2c(-c3ccnc(N[C@@H](C)CO)n3)c[nH]c2c1,18.9

row,Structure (SMILES),INHIBITION [%]
1,Cc1ccc(-c2ncc(CNc3cnccc3CO)s2)o1,11.1
2,CC(C)S(=O)(=O)N1CCN(C(=O)c2cnn(C)c2Cl)CC1,19.845
3,Cc1nc(NC(=O)c2c(-n3cnnn3)sc3c2CCCC3)sc1C,93.7
4,COc1ccc(C[C@H]2CNCC[C@H]2OC)cc1,1.34
5,COCCN1CCC2(CC1)CC(NC(=O)COC)c1ccccc1O2 (stereo not given),-13.4
6,CCOC(=O)C1CCN(C(=O)c2cc(OCC)c3ccoc3c2)CC1,-13.9
7,CC1CCN(C(=O)[C@H]2C[C@@H]3CCN(CC4CCOCC4)C[C@@H]3O2)CC1,24.9
8,CC(C)N1CCC2(CC1)CC(NS(C)(=O)=O)c1ccccc1O2 (stereo not given),-12.2
9,Cc1nn(C)c(C)c1-c1ccnc(N(C)Cc2nc(C(C)C)no2)n1,68.2
10,CN(C)C(=O)[C@H]1C[C@H]2CN(C(=O)NCC3CCCCC3)C[C@@H]1O2,-36
11,CCC1CN(CC(=O)Nc2sccc2C#N)CCO1 (stereo not given),17
12,CC(C)n1cnc2c1C(C(=O)N1CCOCC1)N(CC1CC1)CC2 (stereo not given),-49.1
13,CC(C)CN1CCN(C(=O)c2ccncc2F)Cc2cccnc21,-18.4
14,Cc1cc(C2CCCN(S(=O)(=O)c3cn[nH]c3)C2)ccn1 (stereo not given),19.6
15,CCN1CCC2(CCN(Cc3nccs3)CC2)C1=O,-28.8
16,Cc1occc1C(=O)N1C[C@@H]2[C@@H](C1)OCC(=O)N2Cc1cccnc1,-6.23
17,Cc1cnn(CC2CCCCN2Cc2c(C)noc2C)c1 (stereo not given),26.09
18,Cn1nnc2c1CCN(S(C)(=O)=O)C2COCC1CC1 (stereo not given),57.1
19,Cc1ccc(C(C(=O)O)N2CCCN(Cc3ccccn3)CC2)c(F)c1 (stereo not given),-1.49
20,N[C@@H](Cc1ccccc1)c1nnc(S(=O)(=O)Cc2ccc(Cl)cc2)o1,15.4
21,CCS(=O)(=O)c1ccc(N2CCC(N)CC2)cc1,12.2
22,COc1ccc2c(c1)OCC(CNc1cc(N)nc(SC)n1)C2 (stereo not given),69.8
23,O=C(NCc1cccnc1OCC(F)(F)F)N1CCOCC1,69.3
24,COC(=O)c1sc2cccc(F)c2c1CNC(=O)C1CCCO1 (stereo not given),-1.37
25,O=C(c1ncn2c1CNS(=O)(=O)c1ccccc1-2)N1CCCCCC1,68.4

row,Structure (SMILES),INHIBITION [%]
1,Cc1cccc(C(=O)N2CCN(S(C)(=O)=O)[C@@H](C)C2)c1C,40.3
2,O=C(c1c2c(NCC3CC3)ncnc2n2ccccc12)N1CCOCC1,50.7
3,CCC(=O)NCCc1cc(N2CCN(C(C)=O)CC2)nc(C2CC2)n1,51.2
4,COc1ccc(C2=NOC(C#N)C2)cc1 (stereo not given),15.9
5,CC(C)(O)CN1CCN(C(=O)COCC2CC2)CC1,-38.8
6,CSC1=Nc2c(cnn2-c2cccc(Cl)c2)C2=NCCCN12,79.7
7,CO[C@H]1CN(C(=O)c2cccnc2)[C@@H]2CCCO[C@H]12,-14.7
8,CC1=N[C@@]2(CC[C@@H]3CN(CC(=O)N(C)C)C[C@@H]32)C(=O)N1CC(C)C,-6.32
9,CC(C)c1ncncc1C(=O)N1CCN(Cc2cccnc2)CC1,31.9
10,COc1ccc2cc(CNc3c(C)nn(C(C)C)c3C)ccc2c1,62.8
11,Cc1cnc(C(=O)N2CCCn3c(nc(CN(C)C)cc3=O)C2)cn1,-10.3
12,O=C(c1cccnc1)N1CCSCC1,35.7
13,CC(C)N1CCCC2(CCN(C(=O)COCC(F)(F)C(F)F)C2)C1=O (stereo not given),50.2
14,Cc1ccccc1N1CC2(CCCCN2CC2CC2)CC1=O (stereo not given),5.63
15,CC(C)C(=O)N1CCCC(Cc2ncccn2)C1 (stereo not given),32.7
16,CN(Cc1ccsc1)C(=O)c1nc(N2CCCC2)ncc1Cl,-0.232
17,O=C(CCc1nc2ccccc2[nH]1)N1CCCC(n2cccn2)C1 (stereo not given),40.75
18,Cn1ncc2c(=O)[nH]c(CN3CCCC3c3ccsc3)nc21 (stereo not given),-19.6
19,COCc1nc(CN2C(=O)OC[C@@H]2C(C)C)no1,27.6
20,Cc1nc(NC(=O)N(C)Cc2ccsc2)nn1C,25.9
21,COc1ccccc1CC(=O)N(C)Cc1cc(C)on1,10
22,CCS(=O)(=O)N1CCc2cc(C(=O)NC)c(N(C)C)nc2CC1,19.8
23,CCC[C@H]1CN(S(=O)(=O)c2ccc(-c3c(C)noc3C)s2)C[C@@H]1N,72.6
24,Cc1nnsc1C(=O)NCc1nn(C)c2c1COCC2,-2.09
25,Cc1nc(Nc2nnc(C)s2)cc(C2CCCN2C2CCCC2)n1 (stereo not given),28

row,Structure (SMILES),INHIBITION [%]
1,O=C(Nc1cc(C(F)(F)F)c[nH]c1=O)N1CCSCC1,-43.6
2,COc1ccc(NC(=O)Cn2cc(-c3ccccc3)ncc2=O)cn1,44.9
3,NC1CCC(NC(=O)c2ccc3nc(-c4ccc(F)cc4)cn3c2)CC1 (stereo not given),24.7
4,O=C(c1ccc(N2CCCC2)nc1)N1CCCC(n2cncn2)C1 (stereo not given),-29.5
5,O=C([C@@H]1CCO[C@@H]2CCN(CC3CC3)C[C@H]21)N1CCCCO1,61.5
6,CN(Cc1noc(C2CC2)n1)C1CCN(CCn2cccn2)C1 (stereo not given),-45.6
7,Cc1cnc(C(=O)N2CCCC(n3cncn3)C2)cn1 (stereo not given),41.5
8,CS(=O)(=O)NCc1cnc2n1CCN(Cc1ccsc1)CC2,30.1
9,CN(CCOc1ccc(F)cc1)S(=O)(=O)c1cnn(C)c1,21.2
10,C[S+]([O-])CCNC(=O)N1CCSC2(CCCCC2)C1 (stereo not given),25.4
11,CN1CCC(N(CCc2ccccc2)C(=O)c2ccc(C#N)cc2)CC1,53.1
12,CCN1CC2(CC1=O)CN(C(C)=O)CCN(C(=O)NC(C)C)C2 (stereo not given),-17.2
13,O=C(c1cccc(CNS(=O)(=O)c2ccc(F)cc2)c1)N1CCCC1,15.6
14,Cc1nc(CN(C)C2CCN(CC3CCC3)C2)no1 (stereo not given),18.2
15,COCc1nn(C(C)C)c2c1CCN(Cc1cccs1)C2,23.5
16,Cc1ccccc1CC(=O)N(C)CC1(O)CCCN(c2ccccn2)C1 (stereo not given),-10.5
17,CCSc1ccc(C(=O)N2CC[C@](O)(CC)[C@H](O)C2)s1,53.9
18,Cc1nn(C)c(Cl)c1CNCc1cccnc1N1CCN(C)CC1,13.4
19,CCc1cccc(OCC(=O)NC(C)c2nnc3n2CCC3)c1 (stereo not given),-27.8
20,CC1=N[C@@]2(CC[C@@H]3CN(S(=O)(=O)N(C)C)C[C@@H]32)C(=O)N1CC(C)C,7.96
21,CC(NC(=O)Nc1cc(F)ccc1N1CCCCC1)c1nncn1C (stereo not given),25.7
22,CCOC(=O)CNC(=O)NCc1cc(C)n(-c2ccc(OC)cc2)c1C,21.7
23,COc1ccccc1CN1C[C@@H](F)[C@@H](OCc2nc3cnccc3[nH]2)C1,-25.2
24,CC(=O)Nc1ccc(SCC(O)COCc2ccc3c(c2)OCO3)cc1 (stereo not given),25.8
25,Cc1cc(C(=O)N2CCN(CC(O)Cn3cccn3)CC2)c(C)o1 (stereo not given),29.6
